From PubChem BioAssay
TDP1 cell noCPT – qHTS for Inhibitors of human tyrosyl-DNA phosphodiesterase 1 (TDP1): qHTS in cells in absence of CPT | Potency, µM (titrated, usually from 46.2 µM), for the others: top-dose activity change, negative = growth inhibition, most hits filed as inhibitors | 15% of 420,000 active | DT40 Tdp1-/- hTDP1 cells, no CPT, ATP luminescence, 48 h; note: potency is the fitted concentration of half-maximal effect; nearly all actives have a fitted effect of over 55% in size
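Luminescent ATP content (CellTiter-Glo) served as the growth readout. Knockout chicken DT40 cells expressing human TDP1 were exposed to compounds without camptothecin for a minimum 48 hr at 37 °C.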
HT1080-NT tox – qHTS for induction of synthetic lethality in tumor cells producing 2HG: qHTS for the HT-1080-NT fibrosarcoma cell line; HT-1080-NT fibrosarcoma viability, CellTiter-Glo ATP luminescence, 48 h; Potency, µM (highest dose often 46.1 µM), without a hit: at the top dose activity, negative = less viability, usual class: cytotoxic; 1.6% of 360,000 active;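 note: NT is the 2HG producing partner of a matched IDH1 knockdown line; potency is the fitted concentration of half-maximal effect; 0% = DMSO-treated cells and -100% = media-only wells without cells; nearly all actives have a fitted effect of over 55% in size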
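A 48-hour cytotoxicity screen used HT-1080-NT cells plated 2 hours before compound delivery. ATP-based CellTiter-Glo luminescence measured viability, normalized to DMSO and no-cell controls.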
HT1080 IDH1KD tx – qHTS for induction of synthetic lethality in tumor cells producing 2HG: qHTS for the HT-1080-IDH1KD cell line; 2% of 360,000 active; HT-1080 IDH1 knockdown viability, ATP luminescence, 48 h; AID 686971, 2013; Potency, µM (top dose mostly 46.1 µM), for inactives: at the highest dose activity, negative = toxicity, actives largely listed as cytotoxic;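 note: potency is the fitted concentration of half-maximal effect; 0% = DMSO wells and -100% = cell-free medium wells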
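Luminescent ATP read-out (CellTiter-Glo, 10 min at room temperature) after 48 h compound exposure at 37 °C gave viability of IDH1-knockdown HT-1080 cells. Activity was normalised to DMSO and cell-free wells, then fitted as concentration-response curves.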
IL1B secr inh – qHTS for Inhibitors of Inflammasome Signaling: IL-1-beta AlphaLISA Primary Screen. THP-1 LPS/ATP IL-1B secretion, AlphaLISA, 16 h; active compounds read low. activity change, % at 57.5 µM. 4.7% of 360,000 active. AID 743279, 2014; in the data active = activity change below about -50%; inconclusive = mostly about -30% to -49%
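THP-1 cells pretreated 1 hr with compounds (up to 57.5 uM final), then stimulated with LPS (250 ng/mL final) plus ATP (1.25 mM final); secreted IL-1B measured by AlphaLISA after 16 hr, decreased signal indicating inhibition.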
TDP1 cell CPT – qHTS for Inhibitors of human tyrosyl-DNA phosphodiesterase 1 (TDP1): qHTS in cells in presence of CPT; 12% of 420,000 active; Potency, µM (titrated, usually from 46.2 µM), for inactives: top-dose activity change, negative = growth inhibition, usual class: inhibitors; AID 686979, 2013; chicken DT40 Tdp1-/-;hTDP1 cells + 20 nM CPT, ATP luminescence, 48 h; note: potency is the fitted concentration of half-maximal effect; nearly all actives have a fitted effect of over 55% in size
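Chicken DT40 Tdp1-/- cells stably complemented with human TDP1 were seeded at 400 cells/well in medium containing 20 nM camptothecin, exposed to pin-transferred compounds, and grown at 37 °C for at least 48 hr. Viability was read as ATP luminescence.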
Active calls of the source: *; i = inactive; ? = inconclusive; . = no result shown; [ ] = remark or other dose. Compounds with a hit are over-represented: about 19% of the library has one in this group of screens. Unless noted, calls come from the whole dose curve; as a rule, active = well fitted curve in the direction sought with a large enough effect; inconclusive = small, poorly fitted or top-dose-only effect, or another doubt; inactive = no such curve, though single readings can be large; an effect the other way counts as inactive or inconclusive. Unless noted, % is set by controls: 0 for no effect and ±100 for the full control effect.

SMILES	TDP1 cell noCPT	HT1080-NT tox	HT1080 IDH1KD tx	IL1B secr inh	TDP1 cell CPT
Cc1cccc(C)c1NC(=O)CN1CCN(c2ccc(C(F)(F)F)cn2)CC1	11.6µM*	-4.8%	-26.1%	6.0	14.6µM*
S=C(Nc1ccccc1Cl)N(Cc1ccccc1)Cc1ccccn1	?	-10.7%	-18.2%	-51.6*	?
CCOC(=O)C1(Cc2cccc(OC)c2)CCN(Cc2ccon2)CC1	0.8%	3.1%	5.4%	8.4	?
N/C(=N\OC(=O)c1cccc(C(F)(F)F)c1)c1cnccn1	4.6%	-2.1%	-3.9%	?	-3.8%
COc1cccc(C(C(=O)NCc2ccccc2)N(C(=O)Cn2nnc3ccccc32)c2cccc(C(C)=O)c2)c1 (stereo unspecified)	-26.7%	.	.	.	-26.4%
Cn1c(-n2cccc2)c(-c2c(-c3ccc(F)cc3)[nH]c3c2c(=O)[nH]c(=O)n3C)c(=O)[nH]c1=O	-5.0%	.	.	.	0.2%
Cc1cc(OCC(=O)NC2CC(C)(C)NC(C)(C)C2)c(C)cc1Br	13µM*	-4.4%	-24.4%	i	?
O=C(N/N=C\c1ccc(F)cc1)c1ccc(F)cc1	3.3%	26.9%	20.8%	0.0	11.7%
Nc1nonc1-c1nc2ccccc2n1Cc1ccc(Cl)cc1	-18.1%	-1.6%	7.4%	5.8	9.6%
CN(C)Cc1cn(CC[C@@H]2CC[C@@H](NC(=O)Nc3ccccc3F)[C@@H](CO)O2)nn1	2.2%	16.5%	0.7%	0.0	-10.6%
CN(Cc1nc2ccccc2c(=O)[nH]1)C(=O)c1ccccc1OCc1ccc(Cl)cc1	?	-21.5%	-16.2%	-20.6	-26.9%
Cn1c(-c2ccc(F)cc2)cc2onc(-c3c(F)cccc3Cl)c2c1=O	?	5.7%	4.0%	-17.0	13µM*
COCn1c(=O)c2c(nc(SC3=NCCS3)n2Cc2ccccc2C)n(COC)c1=O	?	10.6%	4.4%	-7.6	23.1µM*
CCOC(CNC(=O)c1[nH]c(C(F)(F)F)nc1-c1ccccc1)OCC	4.4%	14.6%	22.9%	-1.5	-0.1%
COc1ccc(OC)c(S(=O)(=O)NC(=O)C2(C)CCN2C(=O)c2ccco2)c1 (stereo unspecified)	-6.5%	23.5%	3.9%	3.3	-0.4%
Cc1ccc(-c2nc(CS(=O)(=O)CC(=O)NCCN3CCCC3)c(C)o2)cc1	-23.1%	-19.9%	-29.7%	-6.9	-2.0%
Nn1c(SCc2ccc(C(=O)O)cc2)nnc1-c1ccc(Cl)cc1Cl	2.5%	1.8%	13.8%	16.2	-2.8%
OC(COC(c1ccc(F)cc1)c1ccc(F)cc1)CN1CCc2ccccc2C1 (stereo unspecified)	?	-1.9%	-13.1%	-72.4*	?
CCOC(=O)C1(Cc2cccc(OC)c2)CCN(Cc2cccn2-c2nccs2)CC1	?	-3.3%	-16.9%	-76.8*	?
Cc1ccc(-n2ncc(C(=O)NCc3ccccc3C)c2-n2cccc2)cc1	23.1µM*	.	.	.	?
O=C1OC(Nc2ccc3c(c2)OCO3)c2ccccc21 (stereo unspecified)	12.6µM*	?	17.8µM*	-124.2*	22.4µM*
CNCc1ccccc1Sc1cc(O)ccc1O	3.66µM*	?	?	-100.0*	1.84µM*
CN1CCN(NC(=O)CN2C(=O)/C(=C/c3ccccc3Cl)SC2=S)CC1	?	-2.2%	0.7%	-5.7	?
CCN(CC)CCOC(=O)c1cccc2c1-c1ccccc1C2O (stereo unspecified)	-5.5%	-5.2%	7.8%	9.9	24.5%
COc1cccc2sc3ccc(C#CC4(O)CCCCC4)cc3c(=O)c12	?	?	-27.0%	-56.7*	?
CCN(CC)C(=O)CSc1nnc(COc2ccccc2)n1N	-14.4%	-1.8%	-4.3%	-3.4	-11.9%
COC(=O)CSc1nnc(CNC(=O)c2cc(OC)cc(OC)c2)n1-c1ccc(F)cc1	1.3%	18.5%	?	?	1.8%
COc1ccc(S(=O)(=O)N2CCN(C/C=C/c3ccccc3)CC2)cc1NC(C)=O	-8.1%	10.2%	1.6%	-18.6	-25.2%
CC(C)(C)OC(=O)C[C@H]1C/C=C\C[C@H](CC(=O)N(CCO)Cc2ccccc2)C(=O)NC[C@H](c2ccccc2)OC1=O	?	27.3%	1.5%	-20.8	16.4µM*
